Measurements as given in the supplement of paper PMC4894684.
Counter-ions that a name gives are not always drawn. ± gives the standard deviation of the averaged measurements.

Tested on: Toxoplasma gondii RH (in HFF)
Assay: parasite growth relative to the screen mean (all compounds = 100%); higher = less inhibition of parasite growth
Conditions: 5 µM; 72 h; oxygen 21 %
Summary of the method: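 Library compounds, held as 10 mM DMSO stocks, were pinned to 5 µM final onto confluent human foreskin fibroblasts in 96-well plates. The cells were infected within 2 h with RH β-Gal–GFP Toxoplasma (MOI 1:5), grown 72 h at 21% O2, and assayed for parasite number by CPRG β-Gal using in-plate standard curves. Growth is reported relative to the screen mean, in which all compounds = 100%, averaged over two screens, and CellTiter-Blue checked uninfected host-cell viability.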

| Structure (SMILES) | parasite growth [%] |
| --- | --- |
| O=C(O)c1ccc2[nH]cc(CCCCN3CC=C(c4ccccc4)CC3)c2c1 [Carmoxirole hydrochloride] | 103 ± 7.4 |
| CC[N+](CC)(CCCNC1=CC(=O)C(NCCC[N+](CC)(CC)Cc2ccccc2)=CC1=O)Cc1ccccc1 [Benzoquinonium dibromide] | 129 ± 29 |
| Clc1cccc(SC2CCNCC2)n1 [Anpirtoline hydrochloride] | 76.4 ± 27 |
| CN1C[C@H](C(=O)N[C@]2(C)O[C@@]3(O)[C@@H]4CCCN4C(=O)[C@H](Cc4ccccc4)N3C2=O)C[C@@H]2c3cccc4[nH]cc(c34)C[C@H]21 [Dihydroergotamine mesylate] | 39.27 ± 0.23 |
| O=C(CCCN1CCC2(CC1)C(=O)N(Cc1cccc(F)c1)CN2c1ccccc1)c1ccc(F)cc1 [3'-Fluorobenzylspiperone maleate] | < 0 |
| CC[C@@H](CO)NC(=O)[C@@H]1C=C2c3cccc4c3c(cn4C)C[C@H]2N(C)C1 [Methysergide maleate] | 189 ± 24 |
| O=C1CN=C(c2cccc(Br)c2)c2oc3ccccc3c2N1 | 96 ± 4.5 |
| CC(C(=O)OC1CC2CCC(C1)N2C)c1ccc(Br)cc1 (stereo not drawn) [PG-9 maleate] | 101 ± 1.4 |
| CC(C)[C@@]1(NC(=O)[C@@H]2C[C@@H]3c4cccc5[nH]cc(c45)C[C@H]3N(C)C2)O[C@@]2(O)[C@@H]3CCCN3C(=O)[C@H](Cc3ccccc3)N2C1=O [Dihydroergocristine mesylate] | 8.76 ± 1.6 |
| COc1ccc(-n2nc(C(F)(F)F)cc2-c2ccc(Cl)cc2)cc1 | 117 ± 22 |
| Oc1ccc2c3c1O[C@H]1c4c(c5ccccc5n4Cc4ccccc4)C[C@@]4(O)C(C2)N(CC2CC2)CC[C@]314 [N-Benzylnaltrindole hydrochloride] | < 0 |
| CCCOc1ccc2[nH]cc(C3=CCNCC3)c2n1 | 140 ± 5.8 |
| CN1[C@@H]2C[C@@H](OC(=O)[C@H](CO)c3ccccc3)C[C@H]1[C@@H]1O[C@@H]12 [Scopolamine hydrobromide] | 83.5 ± 48 |
| C[N+]1(C)CCc2cc3c(cc2[C@H]1[C@@H]1OC(=O)c2c1ccc1c2OCO1)OCO3 [(-)-Bicuculline methochloride] | 120 ± 37 |
| C[C@@H]1CC[C@H]2[C@@H](C)C(=O)O[C@@H]3O[C@@]4(C)CC[C@@H]1[C@]32OO4 [Artemisinin] | 31.6 ± 8.8 |
| C[C@@H](N)Cc1cnc[nH]1 [(R)-(-)- α-Methylhistamine dihydrobromide] | 107 ± 25 |
| CN1c2ccccc2C(NCCCCCCC(=O)O)c2ccc(Cl)cc2S1(=O)=O (stereo not drawn) [Tianeptine] | 98.7 ± 16 |
| CCN(CC)CCO[C@H]1CC[C@@]2(C)C(=CC[C@@H]3[C@@H]2CC[C@]2(C)C(=O)CC[C@@H]32)C1 | 79.6 ± 24 |
| COC1(C[S@+]([O-])c2ccccc2)CCN(CCc2c[nH]c3ccc(F)cc23)CC1 | 67.1 ± 9.3 |

| Structure (SMILES) | parasite growth [%] |
| --- | --- |
| CS(=O)(=O)Nc1ccc(Cc2noc(-c3ccc4[nH]cc(CCN)c4c3)n2)cc1 | 124 ± 6.6 |
| CN(C)CCN(C)CCc1ccc(Cl)c(Cl)c1 [BD 1047 dihydrobromide] | 89.4 ± 30 |
| CNCCc1cnc[nH]1 [N α-Methylhistamine dihydrochloride] | 102 ± 1.5 |
| CN1[C@@H]2CC[C@H]1C[C@@H](OC(=O)c1cc(Cl)cc(Cl)c1)C2 | 70.1 ± 18 |
| CC(C)n1cnc2c(C(=O)N[C@H]3CN4CCC3CC4)cc(Cl)cc21 | 71.5 ± 9.6 |
| CN(C(=O)Cc1ccccc1)C(CN1CCCC1)c1ccccc1 (stereo not drawn) [N-MPPP Hydrochloride] | 112.4 ± 0.63 |
| O=c1cccc2n1C[C@@H]1CNC[C@H]2C1 [(-)-Cytisine] | 128 ± 26 |
| O=C(O)CCC(CP(=O)(O)O)C(=O)O (stereo not drawn) [PMPA (NAALADase inhibitor)] | 126 ± 9.3 |
| N[C@@H](Cn1oc(=O)[nH]c1=O)C(=O)O [L-Quisqualic acid] | 99 ± 20 |
| c1ccc2sc(C3(N4CCCCC4)CCCCC3)cc2c1 [BTCP maleate] | 64.9 ± 4.1 |
| C[C@@]12N[C@@H](Cc3ccccc31)c1ccccc12 [(-)-MK 801 maleate] | 111 ± 10 |
| CN1CC[C@@H]2CN3CCc4cccc(c43)[C@@H]2C1 [SDZ SER 082 fumarate] | 165 ± 19 |
| c1ccc2nc(N3CCNCC3)ccc2c1 [Quipazine dimaleate] | 115 ± 8.3 |
| CC(C)C[C@@H](N)C1(c2ccc(Cl)cc2)CCC1 | 111.4 ± 0.42 |
| COc1cc2c(cc1OC)C1CC(=O)C(CC(C)C)CN1CC2 (stereo not drawn) [Tetrabenazine] | 132 ± 1.5 |
| CC(C)(C)OC(=O)c1ncn2c1[C@@H]1CCCN1C(=O)c1c(Br)cccc1-2 [Bretazenil] | 87.1 ± 5.4 |
| CC(N)Cc1c[nH]c2ccc(OCc3cccs3)cc12 (stereo not drawn) [BW 723C86 hydrochloride] | 133 ± 3.8 |
| CCCN[C@@H]1CCc2c(OC)cccc2[C@@H]1C [(+)-AJ 76 hydrochloride] | 66.5 ± 24 |
| O=c1ccc2[nH]cc(C3=CCNCC3)c2[nH]1 | 65.2 ± 3.1 |
